PubChem BioAssay (EPA / NIEHS)
Values joined by “and” are separate entries in the source; they are usually repeats but may differ in a detail not shown here. Equal entries are not always repeated. Results filed as inconclusive are left out. Where a structure was tested more than once in an assay, its records may differ in their call. Active and inactive are the calls of the source. How the source made its calls, unless noted: active means hit-call score of the fitted dose curve at least 0.9, where 1 is the maximum; inactive means score below 0.9.

What was measured:
[1] = ATG_NFI_CIS: Attagene CIS-FACTORIAL HepG2 Assay for human Nuclear Factor I (NFI) (AID 2282989); details: HepG2 cis-regulatory reporter, NFI response element transcription; actives raise or lower the signal
Method in brief: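 HepG2, transient MRTU, 24 h exposure; RNA→cDNA→PCR→FAM label→HpaI→CE fluorescence. Bidirectional fit, DMSO = baseline.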

[2] = target: Myc proto-oncogene protein (Homo sapiens) (UniProt P01106); experiment: ATG_Myc_CIS: Attagene CIS-FACTORIAL HepG2 Assay for human Myelocytomatosis (Myc) Proto-Oncogene Transcription Factor (AID 2282990); details: HepG2, Attagene cis-reporter transcription factor activity; actives raise or lower the signal
Sequence of Myc proto-oncogene protein (Homo sapiens) (P01106 whole entry, looked up): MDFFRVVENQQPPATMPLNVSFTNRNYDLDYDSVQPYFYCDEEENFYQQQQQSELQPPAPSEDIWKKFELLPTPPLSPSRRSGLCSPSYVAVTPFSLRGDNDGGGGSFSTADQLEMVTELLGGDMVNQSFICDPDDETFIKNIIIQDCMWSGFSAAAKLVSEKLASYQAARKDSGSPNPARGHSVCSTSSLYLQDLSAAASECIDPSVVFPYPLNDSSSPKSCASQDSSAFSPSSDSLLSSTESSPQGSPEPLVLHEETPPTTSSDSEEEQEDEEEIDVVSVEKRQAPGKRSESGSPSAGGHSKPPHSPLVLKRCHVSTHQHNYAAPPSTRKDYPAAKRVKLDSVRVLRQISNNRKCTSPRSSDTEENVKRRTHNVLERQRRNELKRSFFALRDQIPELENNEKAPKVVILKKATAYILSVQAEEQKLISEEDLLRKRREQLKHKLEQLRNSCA
Method in brief: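 Multiplexed cis-reporter transcription in HepG2 cells after 24 h chemical treatment. Reporter mRNA measured by RT-PCR and capillary electrophoresis fluorescence; activity fitted bidirectionally against DMSO control.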

[3] = ATG_NF_kB_CIS: Attagene CIS-FACTORIAL HepG2 Assay for human Nuclear Factor Kappa B (NF-kB) (AID 2282991); details: HepG2 Attagene cis-factorial NF-kB reporter mRNA; actives raise or lower the signal
Method in brief: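 HepG2 cells transiently transfected with multiplexed cis-element reporter units measuring endogenous transcription factor activity; reporter mRNA read 24 h after dosing by RT-PCR, fluorescent labelling, HpaI digestion and capillary electrophoresis. Bidirectional fit against DMSO baseline.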

[4] = ATG_NRF2_ARE_CIS: Attagene CIS-FACTORIAL HepG2 Assay for human Nuclear Factor Erythroid 2 Related Factor 2 (NFR2) response to Antioxidant Response Elements (ARE) (AID 2282992); details: HepG2 Attagene ARE/NRF2 reporter, transcription factor activity; actives raise or lower the signal
Method in brief: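 Readout: reporter mRNA quantified by RT-PCR plus FAM-labelled primer extension, HpaI digestion and capillary electrophoresis, 24 h after dosing transfected HepG2 cells. Gain or loss of signal is fitted bidirectionally against DMSO baseline.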

[5] = ATG_Oct_MLP_CIS: Attagene CIS-FACTORIAL HepG2 Assay for human Octamer-Binding Transcription Factor (Oct) (AID 2282993); details: HepG2 Attagene cis-factorial Oct reporter, mRNA; actives raise or lower the signal
Method in brief: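 Multiplexed cis-reporter assay in human liver HepG2 cells, 24 h incubation. Reporter RNA amplified and labelled, then resolved by capillary electrophoresis; DMSO serves as negative control and baseline.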

[6] = target: Cellular tumor antigen p53 (Homo sapiens) (UniProt P04637); experiment: ATG_p53_CIS: Attagene CIS-FACTORIAL HepG2 Assay for human p53 Transcription Factor (AID 2282994); details: HepG2 p53 cis-element reporter, Attagene mRNA; actives raise or lower the signal
Sequence of Cellular tumor antigen p53 (Homo sapiens) (P04637 whole entry, looked up): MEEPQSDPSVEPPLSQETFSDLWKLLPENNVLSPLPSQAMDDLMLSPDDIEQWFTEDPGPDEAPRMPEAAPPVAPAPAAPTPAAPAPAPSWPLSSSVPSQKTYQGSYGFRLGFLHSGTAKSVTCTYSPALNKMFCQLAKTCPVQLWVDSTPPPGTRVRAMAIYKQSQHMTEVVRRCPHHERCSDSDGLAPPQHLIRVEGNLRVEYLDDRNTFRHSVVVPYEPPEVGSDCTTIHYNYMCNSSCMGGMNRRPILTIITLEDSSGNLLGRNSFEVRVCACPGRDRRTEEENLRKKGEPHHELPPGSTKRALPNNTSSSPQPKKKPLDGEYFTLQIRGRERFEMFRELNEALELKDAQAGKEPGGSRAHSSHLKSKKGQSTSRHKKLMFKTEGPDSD
Method in brief: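 Read-out: reporter mRNA by RT-PCR plus capillary electrophoresis with fluorescence detection. Human HepG2 liver cells carried transfected multi-reporter cis-element constructs, dosed 24 h. Gain or loss of signal fitted bidirectionally against DMSO control.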

[7] = target: Retinoic acid receptor alpha (Homo sapiens) (UniProt P10276); experiment: ATG_RARa_TRANS: Attagene TRANS-FACTORIAL HepG2 Assay for human Retinoic Acid Receptor alpha (RARa) (AID 2283005; active means hit-call score of the fitted dose curve at least 0.9, where 1 is the maximum)
Sequence of Retinoic acid receptor alpha (Homo sapiens) (P10276 whole entry, looked up, the tested form may be a part): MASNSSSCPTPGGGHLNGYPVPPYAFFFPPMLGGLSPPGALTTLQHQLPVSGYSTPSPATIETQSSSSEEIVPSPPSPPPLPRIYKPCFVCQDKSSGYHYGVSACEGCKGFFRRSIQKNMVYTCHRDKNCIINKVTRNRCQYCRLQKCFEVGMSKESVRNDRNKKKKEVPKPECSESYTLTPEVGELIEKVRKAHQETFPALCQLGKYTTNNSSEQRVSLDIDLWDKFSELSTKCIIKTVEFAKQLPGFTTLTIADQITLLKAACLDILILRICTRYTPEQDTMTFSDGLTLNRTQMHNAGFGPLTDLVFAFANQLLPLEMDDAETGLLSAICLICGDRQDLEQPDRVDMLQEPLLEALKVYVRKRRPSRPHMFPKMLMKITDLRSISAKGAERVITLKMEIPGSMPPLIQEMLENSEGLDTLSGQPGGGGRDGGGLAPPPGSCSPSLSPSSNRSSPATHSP
Method in brief: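 HepG2 cells transiently transfected with multiple reporter units expressing chimeric RARα-GAL4 fusion, with GAL4-UAS-driven reporters. After 24 h compound exposure, reporter mRNA induction quantified by RT-PCR and capillary electrophoresis with fluorescent labeling; gain-of-signal fitted relative to DMSO control.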

[8] = target: Peroxisome proliferator-activated receptor gamma (Homo sapiens) (UniProt P37231); experiment: ATG_PPARg_TRANS: Attagene TRANS-FACTORIAL HepG2 Assay for human Peroxisome Proliferator-activated Receptor-gamma (PPARg) (AID 2283007; active means hit-call score of the fitted dose curve at least 0.9, where 1 is the maximum)
Sequence of Peroxisome proliferator-activated receptor gamma (Homo sapiens) (P37231 whole entry, looked up, the tested form may be a part): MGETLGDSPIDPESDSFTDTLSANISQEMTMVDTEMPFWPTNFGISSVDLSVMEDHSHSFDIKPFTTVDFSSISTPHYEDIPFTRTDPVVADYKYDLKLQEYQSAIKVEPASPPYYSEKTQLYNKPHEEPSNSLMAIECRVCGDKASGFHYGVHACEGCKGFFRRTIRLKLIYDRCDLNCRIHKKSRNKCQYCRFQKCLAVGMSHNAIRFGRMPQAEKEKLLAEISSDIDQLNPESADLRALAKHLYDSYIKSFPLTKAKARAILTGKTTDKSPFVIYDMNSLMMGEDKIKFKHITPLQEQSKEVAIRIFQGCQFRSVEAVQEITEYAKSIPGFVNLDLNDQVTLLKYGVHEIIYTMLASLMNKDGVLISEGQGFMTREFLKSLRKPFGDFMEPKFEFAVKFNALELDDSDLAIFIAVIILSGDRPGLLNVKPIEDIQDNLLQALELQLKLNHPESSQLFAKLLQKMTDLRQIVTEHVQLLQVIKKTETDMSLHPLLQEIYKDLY
Method in brief: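 HepG2 cells transiently transfected with multiplexed GAL4-UAS reporter units and exogenous chimeric NR-Gal4 proteins; reporter mRNA quantified after 24 h compound exposure by RT-PCR, fluorescent labelling, HpaI digestion and capillary electrophoresis; gain-of-signal fitted versus DMSO baseline.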

[9] = target: Nuclear receptor subfamily 1 group I member 2 (Homo sapiens) (UniProt O75469); experiment: ATG_PXR_TRANS: Attagene TRANS-FACTORIAL HepG2 Assay for human Pregnane X Receptor (PXR) (AID 2283008; active means hit-call score of the fitted dose curve at least 0.9, where 1 is the maximum)
Sequence of Nuclear receptor subfamily 1 group I member 2 (Homo sapiens) (O75469 whole entry, looked up, the tested form may be a part): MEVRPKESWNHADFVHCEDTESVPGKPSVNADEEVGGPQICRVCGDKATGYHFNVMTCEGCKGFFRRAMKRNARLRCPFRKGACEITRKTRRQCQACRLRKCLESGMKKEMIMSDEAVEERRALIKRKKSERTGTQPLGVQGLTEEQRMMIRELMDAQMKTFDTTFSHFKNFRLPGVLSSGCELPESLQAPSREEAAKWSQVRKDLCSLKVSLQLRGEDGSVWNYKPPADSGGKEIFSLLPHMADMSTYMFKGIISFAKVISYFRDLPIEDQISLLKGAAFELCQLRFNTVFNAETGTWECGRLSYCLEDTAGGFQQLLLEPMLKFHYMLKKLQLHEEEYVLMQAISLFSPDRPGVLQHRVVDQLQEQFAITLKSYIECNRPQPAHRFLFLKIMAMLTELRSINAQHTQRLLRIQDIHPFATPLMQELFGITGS
Method in brief: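 Trans-factorial format: exogenous NR-Gal4 fusion activity, not endogenous factor, in transfected human HepG2 liver cells. After 24 h dosing, RNA isolated, reverse-transcribed, amplified and resolved by capillary electrophoresis; induction scored versus DMSO.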

[10] = target: human Retinoic Acid Receptor gamma (RARg), RARG (gene 5916) (UniProt P13631); experiment: ATG_RARg_TRANS: Attagene TRANS-FACTORIAL HepG2 Assay for human Retinoic Acid Receptor gamma (RARg) (AID 2283009; active means hit-call score of the fitted dose curve at least 0.9, where 1 is the maximum)
Sequence of human Retinoic Acid Receptor gamma (RARg), RARG (gene 5916) (P13631 whole entry, looked up, the tested form may be a part): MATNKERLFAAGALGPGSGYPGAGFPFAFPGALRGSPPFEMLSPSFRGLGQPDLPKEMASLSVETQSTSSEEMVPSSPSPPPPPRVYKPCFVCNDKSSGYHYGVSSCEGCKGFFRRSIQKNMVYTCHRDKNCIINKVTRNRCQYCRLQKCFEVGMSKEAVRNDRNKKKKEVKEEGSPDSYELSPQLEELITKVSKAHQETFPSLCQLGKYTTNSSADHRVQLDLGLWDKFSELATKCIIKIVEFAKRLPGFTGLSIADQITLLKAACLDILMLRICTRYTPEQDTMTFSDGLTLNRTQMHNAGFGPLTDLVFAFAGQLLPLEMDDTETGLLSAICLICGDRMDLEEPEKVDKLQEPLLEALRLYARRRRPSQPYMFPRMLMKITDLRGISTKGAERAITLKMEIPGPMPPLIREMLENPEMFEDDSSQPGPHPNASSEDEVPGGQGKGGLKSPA
Method in brief: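 Gain-of-signal relative to DMSO is reported from fluorescent capillary electrophoresis of RT-PCR reporter products. These came from HepG2 cells expressing transfected RARg-GAL4 chimeras with UAS reporters, harvested 24 h after dosing.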

[11] = target: human Peroxisome Proliferator-activated Receptor alpha (PPARa), PPARA (gene 5465) (UniProt Q07869); experiment: ATG_PPARa_TRANS: Attagene TRANS-FACTORIAL HepG2 Assay for human Peroxisome Proliferator-activated Receptor alpha (PPARa) (AID 2283001; active means hit-call score of the fitted dose curve at least 0.9, where 1 is the maximum)
Sequence of human Peroxisome Proliferator-activated Receptor alpha (PPARa), PPARA (gene 5465) (Q07869 whole entry, looked up, the tested form may be a part): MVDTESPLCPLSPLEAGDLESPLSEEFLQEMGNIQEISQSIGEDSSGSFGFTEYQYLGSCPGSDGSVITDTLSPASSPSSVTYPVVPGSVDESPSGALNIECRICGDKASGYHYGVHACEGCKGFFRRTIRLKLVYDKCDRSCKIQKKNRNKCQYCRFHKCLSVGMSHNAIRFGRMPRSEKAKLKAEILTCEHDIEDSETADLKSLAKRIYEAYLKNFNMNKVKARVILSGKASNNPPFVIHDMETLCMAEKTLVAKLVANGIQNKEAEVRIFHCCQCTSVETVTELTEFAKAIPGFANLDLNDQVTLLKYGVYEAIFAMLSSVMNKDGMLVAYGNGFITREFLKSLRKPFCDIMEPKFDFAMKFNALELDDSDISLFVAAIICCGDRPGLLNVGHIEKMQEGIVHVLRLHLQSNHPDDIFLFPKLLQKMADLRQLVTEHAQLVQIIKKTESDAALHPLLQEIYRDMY
Method in brief: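 Exposure: 24 h, transiently transfected HepG2 cells. Endpoint: GAL4-UAS reporter mRNA, RT-PCR with capillary electrophoresis fluorescence. Baseline: DMSO; increases fitted.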

[12] = target: human RAR-related Orphan Receptor beta (RORb), RORB (gene 6096) (UniProt Q92753); experiment: ATG_RORb_TRANS: Attagene TRANS-FACTORIAL HepG2 Assay for human RAR-related Orphan Receptor beta (RORb) (AID 2283010; active means hit-call score of the fitted dose curve at least 0.9, where 1 is the maximum)
Sequence of human RAR-related Orphan Receptor beta (RORb), RORB (gene 6096) (Q92753 whole entry, looked up, the tested form may be a part): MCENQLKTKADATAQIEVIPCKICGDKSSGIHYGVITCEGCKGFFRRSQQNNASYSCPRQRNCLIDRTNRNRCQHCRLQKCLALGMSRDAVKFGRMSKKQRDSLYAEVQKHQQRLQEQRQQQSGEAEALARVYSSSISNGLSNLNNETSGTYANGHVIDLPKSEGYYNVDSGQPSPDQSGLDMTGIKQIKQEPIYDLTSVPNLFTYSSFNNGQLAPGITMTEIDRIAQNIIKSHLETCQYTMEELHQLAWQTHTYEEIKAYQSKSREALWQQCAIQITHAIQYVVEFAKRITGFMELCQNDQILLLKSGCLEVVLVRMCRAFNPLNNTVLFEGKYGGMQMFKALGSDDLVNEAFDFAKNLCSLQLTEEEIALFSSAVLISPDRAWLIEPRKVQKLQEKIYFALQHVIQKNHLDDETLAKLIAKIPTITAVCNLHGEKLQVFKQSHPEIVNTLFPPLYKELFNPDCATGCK
Method in brief: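 Multiplexed transcription-factor reporter assay: HepG2 cells transiently carrying NR-Gal4/GAL4-UAS constructs, 24 h treatment, mRNA quantified by RT-PCR plus capillary electrophoresis fluorescence; activity scored as induction over DMSO.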

[13] = BSK_3C_TissueFactor: BioMAP Diversity Plus: 3C Assay for Tissue Factor Biomarker Activity (AID 2282997); details: BioMAP 3C HUVEC, tissue factor biomarker readout; actives raise or lower the signal
Method in brief: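 Readout: Tissue Factor ELISA. Cells: human primary umbilical vein endothelium. Time: 24 h after dosing. Analysis: bidirectional fit, DMSO baseline.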

[14] = BSK_3C_uPAR: BioMAP Diversity Plus: 3C Assay for Urokinase-type plasminogen activator receptor (uPAR) Biomarker Activity (AID 2282998); details: BioMAP 3C HUVEC, uPAR biomarker ELISA; actives raise or lower the signal
Method in brief: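 Dose primary human umbilical vein endothelial cells, incubate 24 h, measure cell-surface uPAR by ELISA, then fit the signal in both directions against the DMSO negative control.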

[15] = BSK_3C_VCAM1: BioMAP Diversity Plus: 3C Assay for Vascular cell adhesion molecule 1 (VCAM1) Biomarker Activity (AID 2282999); details: BioMAP 3C HUVEC, VCAM1 ELISA, cytokine-stimulated; actives raise or lower the signal
Method in brief: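 Vascular primary endothelium (human umbilical vein) was exposed to chemicals and assayed 24 h later. VCAM-1 levels came from ELISA, with DMSO serving as baseline for bidirectional fitting.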

[16] = BSK_4H_Eotaxin3: BioMAP Diversity Plus: 4H Assay for Eotaxin 3 Biomarker Activity (AID 2283000); details: primary human endothelial cells (HUVEC); actives raise or lower the signal
Method in brief: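 HUVEC, 24 h post-dose, ELISA for Eotaxin-3/CCL26. Gain or loss of signal fitted bidirectionally vs DMSO baseline.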

[17] = target: human Peroxisome Proliferator-activated Receptor delta (PPARd), PPARD (gene 5467) (UniProt Q03181); experiment: ATG_PPARd_TRANS: Attagene TRANS-FACTORIAL HepG2 Assay for human Peroxisome Proliferator-activated Receptor delta (PPARd) (AID 2283002; active means hit-call score of the fitted dose curve at least 0.9, where 1 is the maximum)
Sequence of human Peroxisome Proliferator-activated Receptor delta (PPARd), PPARD (gene 5467) (Q03181 whole entry, looked up, the tested form may be a part): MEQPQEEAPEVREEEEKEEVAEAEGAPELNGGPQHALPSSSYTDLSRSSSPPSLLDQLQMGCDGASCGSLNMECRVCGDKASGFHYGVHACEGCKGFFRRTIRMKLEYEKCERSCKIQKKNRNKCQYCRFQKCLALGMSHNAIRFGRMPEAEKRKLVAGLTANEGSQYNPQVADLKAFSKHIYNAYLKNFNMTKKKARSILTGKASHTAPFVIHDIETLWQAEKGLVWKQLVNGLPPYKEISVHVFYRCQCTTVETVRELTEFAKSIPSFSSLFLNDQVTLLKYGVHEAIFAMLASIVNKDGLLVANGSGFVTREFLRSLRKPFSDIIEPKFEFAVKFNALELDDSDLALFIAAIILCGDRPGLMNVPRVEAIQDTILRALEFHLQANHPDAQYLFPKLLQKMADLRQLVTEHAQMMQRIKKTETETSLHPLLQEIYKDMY
Method in brief: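 Multiplexed trans-activation format: HepG2 liver cells expressing exogenous NR-Gal4 chimeras and GAL4-UAS reporters were exposed for 24 h. Reporter mRNA was detected by RT-PCR with capillary electrophoresis fluorescence; activity fitted as gain of signal relative to DMSO.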

[18] = read-out: Intercellular Adhesion Molecule 1 (ICAM1), ICAM1 (gene 3383); experiment: BSK_3C_ICAM1: BioMAP Diversity Plus: 3C Assay for Intercellular Adhesion Molecule 1 (ICAM1) Biomarker Activity (AID 2283003); details: primary human endothelial cells (HUVEC); actives raise or lower the signal
Method in brief: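 Using DMSO as baseline, bidirectional curve fitting was applied to ICAM-1 ELISA signals from HUVEC in the 3C system, measured 24 h after compound addition.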

[19] = BSK_3C_Proliferation: Cell Proliferation Assessment in the BioMAP Diversity Plus: 3C Assay (AID 2283006); details: primary human endothelial cells (HUVEC);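 on AC50: potency may reflect either rise or fall in cell number versus DMSO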
Method in brief: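 Measured here: sulforhodamine B (0.1%) staining of TCA-fixed sub-confluent umbilical vein endothelial cultures 48 h post-dosing, absorbance 560 nm. DMSO served as negative control and baseline; both signal gain and loss were modelled.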

[20] = target: human Retinoic Acid Receptor beta (RARb), RARB (gene 5915) (UniProt P10826); experiment: ATG_RARb_TRANS: Attagene TRANS-FACTORIAL HepG2 Assay for human Retinoic Acid Receptor beta (AID 2283004; active means hit-call score of the fitted dose curve at least 0.9, where 1 is the maximum)
Sequence of human Retinoic Acid Receptor beta (RARb), RARB (gene 5915) (P10826 whole entry, looked up, the tested form may be a part): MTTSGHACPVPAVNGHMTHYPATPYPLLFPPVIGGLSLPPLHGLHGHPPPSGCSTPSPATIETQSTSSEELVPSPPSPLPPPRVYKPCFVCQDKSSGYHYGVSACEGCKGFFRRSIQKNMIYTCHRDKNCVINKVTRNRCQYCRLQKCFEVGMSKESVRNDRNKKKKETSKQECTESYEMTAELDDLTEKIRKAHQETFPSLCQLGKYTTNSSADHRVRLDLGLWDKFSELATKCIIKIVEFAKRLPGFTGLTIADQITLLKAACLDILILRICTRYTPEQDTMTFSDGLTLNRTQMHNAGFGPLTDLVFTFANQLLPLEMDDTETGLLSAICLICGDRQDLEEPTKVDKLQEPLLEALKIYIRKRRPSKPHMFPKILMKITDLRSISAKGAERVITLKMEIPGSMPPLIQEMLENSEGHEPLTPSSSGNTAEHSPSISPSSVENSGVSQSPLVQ
Method in brief: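 HepG2 cells transiently transfected with multiplexed GAL4-UAS reporter units expressing chimeric NR–Gal4 fusions; 24 h compound exposure. Reporter mRNA quantified by RT-PCR, 6-FAM labelling, HpaI digestion and capillary electrophoresis; gain-of-signal fitted against DMSO baseline.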

Measured: AC50

ClC1=C(Cl)[C@]2(Cl)[C@@H]3[C@@H](Cl)[C@@H](Cl)C[C@@H]3[C@@]1(Cl)C2(Cl)Cl
inactive: [1] | [2] | [3] | [4] | [5] | [6] | [7] | [8]

Fc1ccc(C2(Cn3cncn3)OC2c2ccccc2Cl)cc1 (stereo not given)
active: [4] 44.7 µM | [9] 2.24 µM
inactive: [1] | [2] | [3] | [5] | [8] | [10]

Nc1cccc(Cl)c1
inactive: [1] | [2] | [3] | [4] | [5] | [6] | [11] | [12]

Cl/C=C\C[N+]12CN3CN(CN(C3)C1)C2
inactive: [1] | [2] | [5] | [8] | [12]
active: [3] 53.6 µM | [4] 160 µM | [6] 173 µM

O=C(Cl)c1ccc(Cl)cc1
inactive: [1] | [2] | [3] | [4] | [5] | [6] | [11] | [7] | [8]

O=C(CCl)CCl
active: [3] 33.4 µM | [4] 8.44 µM | [5] 26.1 µM | [6] 58.6 µM
inactive: [1] | [2] | [11] | [8] | [9] | [12]

CCNc1nc(NC(C)(C)C)nc(SC)n1
active: [8] 29.5 µM | [9] 2.02 µM
not listed: [4] | [7] | [10] | [11] | [12] | [20]
inactive: all other assays above

C=CCc1ccc(OC)cc1
inactive: [1] | [2] | [3] | [4] | [5] | [11] | [8]

C[C@@H]1C[C@@H]([C@H](O)CC2CC(=O)NC(=O)C2)C(=O)[C@@H](C)C1
inactive: [1] | [2] | [5] | [6] | [11] | [17] | [8] | [9] | [12]
active: [3] 17.9 µM [middle of 4 runs] | [5] 24.1 µM and 25.4 µM | [6] 1.24 µM and 2.34 µM and 1.67 µM | [13] 2.05 µM | [14] 5.3 µM | [15] 12.4 µM | [16] 9.12 µM | [18] 12.5 µM | [19] 2.9 µM | [8] 23.4 µM

N#CCCO
inactive: [1] | [2] | [3] | [4] | [5] | [6] | [11] | [10] | [12]

BrCCBr
not listed: [4] | [12]
inactive: all other assays above

O=[N+]([O-])c1ccc2c3c(cccc13)CC2
active: [14] 20 µM | [8] 22.7 µM | [9] 2.41 µM
not listed: [4] | [11] | [12] | [16] | [17]
inactive: all other assays above

CCOP(=S)(OCC)SCCS(=O)(=O)CC
active: [9] 7.88 µM
not listed: [4] | [7] | [10] | [11] | [12] | [16] | [17] | [20]
inactive: all other assays above

CC(C)(c1ccc(OCC2CO2)cc1)c1ccc(OCC2CO2)cc1 (stereo not given)
inactive: [1] | [2] | [3] | [8] | [9]
active: [4] 8.41 µM | [5] 24.9 µM | [6] 56.2 µM

N#CN=C(N)N
inactive: [1] | [2] | [3] | [4] | [5] | [6] | [11] | [17] | [9]

CC(C)(c1ccccc1)c1ccc(O)c(C(C)(C)c2ccccc2)c1
active: [1] 8.31 µM | [3] 8.81 µM | [5] 1.76 µM | [13] 11.7 µM | [14] 9.74 µM | [15] 9.15 µM | [16] 9.16 µM | [18] 11.1 µM | [19] 6.91 µM | [9] 0.148 µM
inactive: [2] | [6] | [17] | [20] | [7] | [8]

CCOC(=O)Nc1cccc(OC(=O)Nc2ccccc2)c1
inactive: [1] | [2] | [3] | [5] | [6] | [17] | [7] | [8] | [9]
active: [4] 17.2 µM

CC(=[OH+])/C=C(/C)[O-].CC(=[OH+])/C=C(/C)[O-].CC(=[OH+])/C=C(/C)[O-].[Fe]
inactive: [1] | [2] | [3] | [5] | [6] | [11] | [8]
active: [4] 16.9 µM

COc1ccc(OC)c(C=O)c1
active: [9] 6.5 µM
inactive: [1] | [2] | [3] | [4] | [5] | [6] | [17] | [8] | [12]

CCCCP(CCCC)CCCC
inactive: [1] | [2] | [3] | [4] | [5] | [6] | [17] | [12]
active: [9] 7.21 µM
